Experiments:
Conditions in all cases: concentration: 1 μM,replicates: in singlicate; n = 1
[1] = system: CAMK1
[2] = system: CAMK2A
[3] = system: CAMK2B
[4] = system: CAMK2D
[5] = system: CAMK2G
[6] = system: CAMK4
[7] = system: CAMKK1
[8] = system: CAMKK2
[9] = system: CASK
[10] = system: T1, CDC2L1
T1 construct: gene CDK11B

[11] = system: CDC2L2
[12] = system: T2, CDC2L5
T2 construct: gene CDK13

[13] = system: T3, CDK11
T3 construct: gene CDK19

[14] = system: CDK2
[15] = system: CDK3
[16] = system: CDK4-cyclinD1
[17] = system: CDK4-cyclinD3
[18] = system: CDK4
[19] = system: CDK5
[20] = system: CDK7
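Also: KINOMEscan kinase panel screen.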

Q: For `CN(c1ccc2c(c1)nc(NCc1ccc(F)cc1)n2C)c1ccnc(Nc2ccc(CS(C)(=O)=O)cc2)n1.Cl` [GW813244], which “%Inh” value [1] is on record?
A: 0%

Q: What about the “%Inh” value [2] of the same molecule?
A: 0%

Q: And the “%Inh” value [3]?
A: 0%

Q: And the “%Inh” value [4]?
A: 0%

Q: What about the “%Inh” value [5] of the same molecule?
A: 1%

Q: What about the “%Inh” value [6] of the same molecule?
A: 0%

Q: And the “%Inh” value [7]?
A: 0%

Q: And the “%Inh” value [8]?
A: 6%

Q: And the “%Inh” value [9]?
A: 15%

Q: What about the “%Inh” value [10] of the same molecule?
A: 94.5%

Q: And the “%Inh” value [11]?
A: 92.6%

Q: And the “%Inh” value [12]?
A: 0%

Q: And the “%Inh” value [13]?
A: 26%

Q: And the “%Inh” value [14]?
A: 5%

Q: And the “%Inh” value [15]?
A: 6%

Q: What about the “%Inh” value [16] of the same molecule?
A: 0%

Q: And the “%Inh” value [17]?
A: 10%

Q: What about the “%Inh” value [18] of the same molecule?
A: 22%

Q: What about the “%Inh” value [19] of the same molecule?
A: 0%

Q: And the “%Inh” value [20]?
A: 31%

Q: Which results are given for `NC(=O)Nc1sc(-c2ccc(F)cc2)cc1C(N)=O` [GW789449]?
A: %Inh [1]: 12%; %Inh [2]: 0%; %Inh [3]: 0%; %Inh [4]: 2%; %Inh [5]: 0%; %Inh [6]: 0%; %Inh [7]: 12%; %Inh [8]: 7%; %Inh [9]: 15%; %Inh [10]: 0%; %Inh [11]: 0%; %Inh [12]: 14%; %Inh [13]: 0%; %Inh [14]: 0%; %Inh [15]: 17%; %Inh [16]: 30%; %Inh [17]: 0%; %Inh [18]: 0%; %Inh [19]: 0%; %Inh [20]: 19%

Q: Which “%Inh” value [1] does the source give for `O=C(Nc1cccc(C(F)(F)F)c1)c1cccc(Oc2ccc3nccn3n2)c1` here?
A: 1%

Q: What about the “%Inh” value [2] of the same molecule?
A: 0%

Q: What about the “%Inh” value [3] of the same molecule?
A: 0%

Q: And the “%Inh” value [4]?
A: 0%

Q: What about the “%Inh” value [5] of the same molecule?
A: 0%

Q: What about the “%Inh” value [6] of the same molecule?
A: 0%

Q: And the “%Inh” value [7]?
A: 8%

Q: And the “%Inh” value [8]?
A: 0%

Q: What about the “%Inh” value [9] of the same molecule?
A: 17%

Q: And the “%Inh” value [10]?
A: 1%

Q: What about the “%Inh” value [11] of the same molecule?
A: 3%

Q: And the “%Inh” value [12]?
A: 0%

Q: And the “%Inh” value [13]?
A: 0%

Q: What about the “%Inh” value [14] of the same molecule?
A: 11%

Q: And the “%Inh” value [15]?
A: 22%

Q: What about the “%Inh” value [16] of the same molecule?
A: 18%

Q: What about the “%Inh” value [17] of the same molecule?
A: 19%

Q: And the “%Inh” value [18]?
A: 0%

Q: And the “%Inh” value [19]?
A: 0%

Q: What about the “%Inh” value [20] of the same molecule?
A: 0%

Q: Which results are given for `COC(=O)c1cccc(NC(=O)NC2CCN(c3ccnc(Nc4cc(OC)c(OC)c(OC)c4)n3)C2)c1` (centres unmarked) [GSK1379767]?
A: %Inh [1]: 35%; %Inh [2]: 0%; %Inh [3]: 0%; %Inh [4]: 0%; %Inh [5]: 26%; %Inh [6]: 0%; %Inh [7]: 13%; %Inh [8]: 19%; %Inh [9]: 2%; %Inh [10]: 0%; %Inh [11]: 36%; %Inh [12]: 0%; %Inh [13]: 24%; %Inh [14]: 0%; %Inh [15]: 12%; %Inh [16]: 27%; %Inh [17]: 0%; %Inh [18]: 37%; %Inh [19]: 0%; %Inh [20]: 16%

Q: How did the “%Inh” value [1] turn out when `Cn1ccc2ncnc(Oc3ccc(NC(=O)Nc4cccc(C(F)(F)F)c4)c(Cl)c3)c21` was run?
A: 4%

Q: What about the “%Inh” value [2] of the same molecule?
A: 0%

Q: And the “%Inh” value [3]?
A: 0%

Q: What about the “%Inh” value [4] of the same molecule?
A: 7%

Q: What about the “%Inh” value [5] of the same molecule?
A: 0%

Q: What about the “%Inh” value [6] of the same molecule?
A: 6%

Q: And the “%Inh” value [7]?
A: 0%

Q: And the “%Inh” value [8]?
A: 0%

Q: And the “%Inh” value [9]?
A: 0%

Q: What about the “%Inh” value [10] of the same molecule?
A: 0%

Q: And the “%Inh” value [11]?
A: 5%

Q: What about the “%Inh” value [12] of the same molecule?
A: 0%

Q: And the “%Inh” value [13]?
A: 99.8%

Q: What about the “%Inh” value [14] of the same molecule?
A: 0%

Q: What about the “%Inh” value [15] of the same molecule?
A: 5%

Q: What about the “%Inh” value [16] of the same molecule?
A: 8%

Q: And the “%Inh” value [17]?
A: 0%

Q: What about the “%Inh” value [18] of the same molecule?
A: 0%

Q: What about the “%Inh” value [19] of the same molecule?
A: 0%

Q: What about the “%Inh” value [20] of the same molecule?
A: 2%

Q: For `CC(C(=O)NC1CCN(c2ccnc(Nc3ccc(F)cc3)n2)C1)c1ccc(Cl)cc1` (centres unmarked) [GSK1379713], which “%Inh” value [1] is on record?
A: 8%

Q: What about the “%Inh” value [2] of the same molecule?
A: 0%

Q: What about the “%Inh” value [3] of the same molecule?
A: 0%

Q: What about the “%Inh” value [4] of the same molecule?
A: 2%

Q: And the “%Inh” value [5]?
A: 26%

Q: And the “%Inh” value [6]?
A: 0%

Q: What about the “%Inh” value [7] of the same molecule?
A: 0%

Q: And the “%Inh” value [8]?
A: 5%

Q: And the “%Inh” value [9]?
A: 0%

Q: And the “%Inh” value [10]?
A: 0%

Q: What about the “%Inh” value [11] of the same molecule?
A: 0%

Q: What about the “%Inh” value [12] of the same molecule?
A: 0%

Q: And the “%Inh” value [13]?
A: 6%

Q: What about the “%Inh” value [14] of the same molecule?
A: 0%

Q: And the “%Inh” value [15]?
A: 23%

Q: What about the “%Inh” value [16] of the same molecule?
A: 0%

Q: What about the “%Inh” value [17] of the same molecule?
A: 0%

Q: What about the “%Inh” value [18] of the same molecule?
A: 0%

Q: What about the “%Inh” value [19] of the same molecule?
A: 0%

Q: What about the “%Inh” value [20] of the same molecule?
A: 0%

Q: For `O=C(Nc1n[nH]c2cc(-c3ccco3)ccc12)C1CC1` [SB-737447], which “%Inh” value [1] is on record?
A: 5%

Q: What about the “%Inh” value [2] of the same molecule?
A: 39%

Q: What about the “%Inh” value [3] of the same molecule?
A: 34%

Q: What about the “%Inh” value [4] of the same molecule?
A: 3%

Q: What about the “%Inh” value [5] of the same molecule?
A: 4%

Q: What about the “%Inh” value [6] of the same molecule?
A: 0%

Q: What about the “%Inh” value [7] of the same molecule?
A: 4%

Q: And the “%Inh” value [8]?
A: 5%

Q: And the “%Inh” value [9]?
A: 17%

Q: And the “%Inh” value [10]?
A: 0%

Q: And the “%Inh” value [11]?
A: 7%

Q: What about the “%Inh” value [12] of the same molecule?
A: 19%

Q: What about the “%Inh” value [13] of the same molecule?
A: 0%

Q: And the “%Inh” value [14]?
A: 49%

Q: And the “%Inh” value [15]?
A: 7%

Q: What about the “%Inh” value [16] of the same molecule?
A: 0%

Q: And the “%Inh” value [17]?
A: 6%

Q: What about the “%Inh” value [18] of the same molecule?
A: 5%

Q: What about the “%Inh” value [19] of the same molecule?
A: 11%

Q: And the “%Inh” value [20]?
A: 38%

Q: How did the “%Inh” value [1] turn out when `Cc1ccc(Nc2ccnc(Nc3ccc4c(c3)CS(=O)(=O)C4)n2)cc1O.Cl` [GW579362] was run?
A: 62%

Q: What about the “%Inh” value [2] of the same molecule?
A: 0%

Q: And the “%Inh” value [3]?
A: 0%

Q: And the “%Inh” value [4]?
A: 29%

Q: And the “%Inh” value [5]?
A: 42%

Q: And the “%Inh” value [6]?
A: 0%

Q: And the “%Inh” value [7]?
A: 24%

Q: And the “%Inh” value [8]?
A: 31%

Q: And the “%Inh” value [9]?
A: 12%

Q: And the “%Inh” value [10]?
A: 44%

Q: What about the “%Inh” value [11] of the same molecule?
A: 46%

Q: And the “%Inh” value [12]?
A: 0%

Q: And the “%Inh” value [13]?
A: 0%

Q: What about the “%Inh” value [14] of the same molecule?
A: 89%

Q: What about the “%Inh” value [15] of the same molecule?
A: 77%

Q: What about the “%Inh” value [16] of the same molecule?
A: 88%

Q: And the “%Inh” value [17]?
A: 73%

Q: What about the “%Inh” value [18] of the same molecule?
A: 43%

Q: And the “%Inh” value [19]?
A: 95%

Q: What about the “%Inh” value [20] of the same molecule?
A: 23%

Q: What does the source list for `FC(F)(F)c1cc(Br)cc(Nc2nccc(-c3cnn4ncccc34)n2)c1` [GW810578]?
A: %Inh [1]: 23%; %Inh [2]: 0%; %Inh [3]: 6%; %Inh [4]: 21%; %Inh [5]: 28%; %Inh [6]: 0%; %Inh [7]: 45%; %Inh [8]: 59%; %Inh [9]: 22%; %Inh [10]: 0%; %Inh [11]: 7%; %Inh [12]: 0%; %Inh [13]: 0%; %Inh [14]: 39%; %Inh [15]: 73%; %Inh [16]: 16%; %Inh [17]: 52%; %Inh [18]: 8%; %Inh [19]: 37%; %Inh [20]: 98.9%

Q: For `CS(=O)(=O)c1cccc(CNc2nc(Nc3ccc4c(c3)[C@@H]3C[C@@H]4CNC3=O)ncc2C(F)(F)F)c1`, which “%Inh” value [1] is on record?
A: 1%

Q: And the “%Inh” value [2]?
A: 0%

Q: And the “%Inh” value [3]?
A: 0%

Q: And the “%Inh” value [4]?
A: 0%

Q: And the “%Inh” value [5]?
A: 0%

Q: What about the “%Inh” value [6] of the same molecule?
A: 0%

Q: What about the “%Inh” value [7] of the same molecule?
A: 41%

Q: What about the “%Inh” value [8] of the same molecule?
A: 15%

Q: And the “%Inh” value [9]?
A: 0%

Q: What about the “%Inh” value [10] of the same molecule?
A: 0%

Q: And the “%Inh” value [11]?
A: 0%

Q: What about the “%Inh” value [12] of the same molecule?
A: 2%

Q: What about the “%Inh” value [13] of the same molecule?
A: 0%

Q: And the “%Inh” value [14]?
A: 46%

Q: What about the “%Inh” value [15] of the same molecule?
A: 33%

Q: What about the “%Inh” value [16] of the same molecule?
A: 97.1%

Q: And the “%Inh” value [17]?
A: 96.4%

Q: And the “%Inh” value [18]?
A: 60%

Q: What about the “%Inh” value [19] of the same molecule?
A: 82%

Q: What about the “%Inh” value [20] of the same molecule?
A: 94%

From paper PMC5540273 (PLoS ONE, 2017)
